Common to all, as to test: NCI-60 one-dose screen, 48 h (100 = growth as untreated, 0 = no growth, -100 = all killed)
Conditions in all cases: 10 µM unless noted

The test system of assay [1] is RPMI-8226 leukemia.
Assay [2] relates to OVCAR-8 ovarian.
Assay [3] has as its system OVCAR-5 ovarian.
Assay [4] has as its system OVCAR-4 ovarian.
Assay [5] deals with SK-OV-3 ovarian.
Assay [6] has as its system IGROV1 ovarian.
In assay [7] the test system is OVCAR-3 ovarian.
Assay [8] has as its system HS 578T breast.
Assay [9] has as its system NCI/ADR-RES ovarian.
Assay [10] deals with T-47D breast.
The subject of assay [11] is BT-549 breast.
Assay [12] deals with MDA-MB-435 melanoma.
For assay [13], the system named is SW-620 colon.
The subject of assay [14] is MCF7 breast.
The subject of assay [15] is HCC-2998 colon.
Assay [16] deals with KM12 colon.
In assay [17] the test system is HCT-116 colon.

The panel holds about 83,000 compounds, 20% with a hit somewhere; the sample as a whole holds those more often.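 In brief: 96-well plates, 48 h treatment, single concentration, percent growth endpoint.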 Unmarked numbers belong to inactive results. Activity calls are given as the source filed them. The calls were made as follows: active = growth percent below 10; inactive = the rest.

Consider `COC(=O)/C=C/c1cc(OC(C)=O)c2c(c1)C(C(=O)OC)C(c1ccc(OC(C)=O)c(OC(C)=O)c1)O2` (configuration not stated), for which the growth in [1] is 11.1%; in assay [2], -12.5% (active); in assay [3] it was 50.5%; in [4], 49.5%; in [5] it was 18.8%; in assay [6] it was 20.1%. Also, the growth in [7] is 3.01% (active); in [8], 41.1%; in assay [9], 6.1% (active); in assay [10], 49.3%; in [11], -4.09% (active); in assay [12], -26.1% (active). The growth is 20.5% in assay [13], 10% in [14], 25.5% in assay [15] and 16.5% in assay [16].

`CC[C@]12C=CCN3CC[C@@]4(c5cc(NC(=O)CCC(=O)O[C@H]6CC[C@H]7[C@@H]8CC[C@H]9CC(=O)CC[C@]9(C)[C@H]8CC[C@]67C)c(OC)cc5N(C)[C@H]4[C@@](O)(C(=O)OC)[C@@H]1OC(C)=O)[C@@H]32`: the growth in [1] is 45.2%; in assay [2] it was 75.9%; in assay [3], 104%; in assay [4], 60.7%; in assay [5], 98.6%; in assay [6], 69.6%. In addition, the growth in assay [7] was 73.2%; in assay [8] it was 75.5%; in assay [9], 72.9%; in assay [10], 46.4%; in assay [11], 58.6%; in assay [12] it was 76.5%. In addition, the growth in [13] is 85.6%; in assay [14] it was 48.2%; in assay [15], 97.5%; in [16], 74.2%.

On to `CCCCCCCCCCCCCC1=NCC[N+]1(CCO)Cc1ccccc1` (configuration not stated), for which the growth is -47.2% (active) in [1]; -83% (active) in assay [2]; -15% (active) in [3]; -28.5% (active) in assay [4]; 48.8% in [5]; -72.6% (active) in assay [6]. Also, the growth is -86.9% (active) in [7]; -36.5% (active) in [8]; -60.1% (active) in assay [9]; -72.8% (active) in assay [10]; -50.7% (active) in assay [11]; -91.8% (active) in [12]. Further, the growth in assay [13] is -78.2% (active); in assay [14], -84.8% (active); in assay [15], -75.3% (active); in [16] it was -85.1% (active).

Take `COc1c(O)cc2oc3cc(O[C@@H]4OC(C)[C@@H](O)[C@H](O)C4O)c(CC=C(C)C)c(O)c3c(=O)c2c1CC=C(C)C` (some centres not stated): the growth in [1] is 73.2%; in assay [2], 99.3%; in assay [3], 119%; in assay [4] it was 102%; in assay [5] it was 113%; in assay [6], 83.9%. In addition, the growth in assay [7] was 94.7%; in assay [8], 98.4%; in [9], 102%; in assay [10], 86.6%; in assay [11] it was 99.3%; in assay [12], 97.9%. In addition, the growth in assay [13] was 101%; in [14] it was 76%; in assay [15] it was 94.8%; in assay [16], 87.8%.

Regarding `CN(C)c1ccc(-c2ccc3[nH]c(=O)nc(-c4ccc(F)cc4)c3c2)cn1`, the growth in [1] was 46.9%; in assay [2], 43.5%; in [3] it was 79.9%; in [4], 66.5%; in assay [5] it was 36.2%; in assay [6] it was 53.8%. Further, the growth in assay [7] is 6.67% (active); in assay [8] it was 28.5%; in assay [9], 51.7%; in assay [10], 36.6%; in assay [11] it was 40.6%; in assay [12], 2.63% (active). The growth was 29.8% in assay [13]; 29.4% in assay [14]; 22.2% in assay [17]; 84.3% in assay [15]; 31.5% in [16].

Turning to `O=C(Nc1ccc2ncnc(Nc3cccc(C(F)(F)F)c3)c2c1)c1cccs1`, the growth in [1] was 40.8%; in assay [2] it was 49.9%; in assay [3], 63.9%; in assay [4], 33.1%; in assay [5] it was 83.7%; in [6] it was 32.7%. Also, the growth in [7] is 29.1%; in assay [8], 103%; in assay [9], 55.7%; in assay [10], 32.3%; in assay [11], 71.8%; in [12], 63.3%. The growth in [13] was 27.7%; in [14] it was 32.2%; in assay [15] it was 62.8%; in [16], 49.6%.

For the compound `C=C1C(=O)O[C@H]2[C@H]1CC/C(COC(=O)CCCCCCCC(=O)OC/C1=C/CC[C@@]3(C)O[C@H]3[C@H]3OC(=O)C(=C)[C@@H]3CC1)=C\CC[C@@]1(C)O[C@@H]21`, the growth is 3.72% (active) in assay [1]; 1.92% (active) in assay [2]; 44.4% in assay [3]; 26.7% in assay [4]; 101% in assay [5]; -13.3% (active) in assay [6]. In addition, the growth was 2.34% (active) in assay [7]; 9.65% (active) in [8]; 28.6% in assay [9]; -30.2% (active) in [10]; 25.2% in assay [11]; 29.9% in assay [12]. Moreover, the growth in assay [13] was 7.61% (active); in assay [14] it was 5.35% (active); in [17], -43.6% (active); in [15], 78.6%; in [16], 46.7%.

On to `O=c1c2ccccc2oc2ccc(OCCCCCCN3CCCCCC3)cc12`, for which the growth in [1] was 13.3%; in [2], 50.3%; in [3], 58.9%; in [4], 46.6%; in [5] it was 72.4%; in assay [6], 46.2%. Also, the growth in assay [7] is 59.8%; in assay [8], 81.9%; in [9], 54.2%; in assay [10], 21.5%; in assay [11], 60.5%; in assay [12], 44.6%. The growth was 23.5% in [13], 28.9% in assay [14], 62.9% in assay [15] and 29% in assay [16].

As to `COc1ccc(-c2nnc(N3CCN(C(=O)CN4CCN(c5ccccc5)CC4)CC3)nc2-c2ccc(OC)cc2)cc1`, the growth in [1] was -58.3% (active); in [2] it was 42%; in [3], 78.6%; in [4], 24.4%; in [5] it was 74.4%; in assay [6] it was 34.3%. Besides, the growth was 33.8% in assay [7]; 55.4% in assay [8]; 42.1% in assay [9]; 16.8% in [10]; -16.1% (active) in assay [11]; 22.7% in assay [12]. Besides, the growth was 35.7% in assay [13]; 11.7% in [14]; 8.34% (active) in assay [17]; 22.2% in [15]; 16.8% in [16].

Values taken from PubChem BioAssay (NCI).
